Laboratory results taken from ChEMBL document CHEMBL3988442, “University of Dundee, Small-Polar-MMV Screening Library” (2021).
Among all 48,000 compounds or so, about 13,000 (27%) showed an effect of 50% or more. Some of the results follow.

What follows are compounds tested on Wolbachia pipientis (assay: Anti-Wolbachia Cell-Based Screen). Conditions: 5 µM.
Format: functional
Design: scale not given: in the data most compounds retested in dose-response had high values

Row | SMILES | Percent Effect
1 | Clc1ccccc1-c1cc(CNc2ncnc3c2CCNCC3)no1 | 100.4%
2 | COCCN1C[C@@H]2CN(c3ncccn3)C[C@@H]2C1=O | 3.665%
3 | N#Cc1ccc(C(=O)N2CCC3(CC2)C(=O)Nc2ccccc23)cn1 | -3.857%
4 | CCN(CC(F)(F)F)C(=O)C1CCCN(Cc2ccccn2)C1 (stereo not drawn) | 10.59%
5 | Cc1cc(C(=O)N2CCCC(N3CCNC3=O)C2)nn1C(C)(C)C (stereo not drawn) | -5.29%
6 | O=S(=O)(CCNCc1ccc2c(c1)CCO2)N1CCOCC1 | 0.3646%
7 | CC(O)CN1CCC(CN(C)Cc2ccc(C#N)cc2F)CC1 (stereo not drawn) | -14.31%
8 | CN1[C@H]2CC[C@@H]1CN(C(=O)c1ccc(-c3ccccc3)[nH]1)CC2 | 114.3%
9 | CCN(Cc1cccc(F)c1)Cc1nc2c(cnn2C)c(=O)[nH]1 | 117.6%
10 | Cc1nn(C(C)(C)C)c(C)c1C(=O)NCC1(C(N)=O)CCOCC1 | -1.881%
11 | CC(C)CCN1CC2(CCCN(C(=O)NCc3cccs3)C2)CCC1=O (stereo not drawn) | 1.307%
12 | COCc1cc(CNC(=O)c2c(C)cc(C)[nH]c2=O)n[nH]1 | -6.309%
13 | Cc1cc2c(cc1Cl)C=CC1(CCN(CC(=O)N3CCOCC3)CC1)O2 | 104%
14 | CCn1nc2c(cc1=O)CN(Cc1nc3ccccc3c(=O)[nH]1)CC2 | -16.27%
15 | CC(C)c1nc2n(n1)CC(NCCc1cccs1)CC2 (stereo not drawn) | 0.7675%
16 | CC(O)CNC(=O)NCCCN1CCN(c2ncccn2)CC1 (stereo not drawn) | -2.851%
17 | CC(C)c1cc(C(=O)O)nc2[nH]c(=O)[nH]c(=O)c12 | 113.5%
18 | Cc1cccc(CN2CC3(CCN(C4CCOC4)CC3)OCC2=O)n1.O=C(O)C(F)(F)F.O=C(O)C(F)(F)F (stereo not drawn) | 100.8%
19 | CC(=O)NCc1noc2c1CN(Cc1cnn(C)c1)CC2 | 0.2145%
20 | O=C(CCN1CCOC(Cn2cccn2)C1)NC1CCCCC1 (stereo not drawn) | 137.8%
21 | Cc1ccc(CN2CCc3[nH]nc(C(=O)N(C)C)c3C2)s1.O=C(O)C(F)(F)F.O=C(O)C(F)(F)F | -17.1%
22 | C[C@H]1C[C@H]2CN(C(=O)c3cccc4c3OCCO4)CC[C@H]2O1 | 2.231%
23 | CCC(Oc1ccc(N(C)S(C)(=O)=O)cc1)C(N)=O (stereo not drawn) | 16.67%
24 | CCC(C)NC(=O)CS(=O)(=O)Cc1ccccc1Cl (stereo not drawn) | -0.4939%
25 | O=C(NCCn1nc2ccccn2c1=O)c1cc[nH]n1 | 8.097%

Row | SMILES | Percent Effect
26 | COc1ccccc1NC(=O)c1[nH]nc(C(C)C)c1Br | -4.147%
27 | CCN1CC2(CC1=O)CN(C(=O)C(C)C)CCN(S(=O)(=O)CC)C2 (stereo not drawn) | 12.11%
28 | COCC(C)N1CCc2onc(-c3ccc(F)c(F)c3)c2C1 (stereo not drawn) | -3.283%
29 | Cc1nc(C)n(CC2CCCN(Cc3ccccc3C#N)C2)n1 (stereo not drawn) | 99.33%
30 | CCc1nc(C)c(CNC(=O)CCCN2CCCCC2)s1 | -7.179%
31 | CN(CCc1nc2cc(Cl)ccc2[nH]1)C(=O)c1ncn[nH]1 | 8.261%
32 | Cc1ccccc1-n1cc(-c2ccnc(N[C@H](CO)C(C)C)n2)cn1 | -13.53%
33 | Cc1nc(CNCC(O)COc2ccc3c(c2)OCO3)cs1 (stereo not drawn) | -10.52%
34 | Cc1ccc(-c2nc(C(=O)N3CCCCC3CNS(C)(=O)=O)cs2)cc1 (stereo not drawn) | 5.411%
35 | O=C1CCCc2[nH]c(=O)c(C(=O)N(CC3CCCCC3)C3CC3)cc21 | -8.56%
36 | Cc1nc(C)c(CC(=O)NCc2cccnc2OC2CCCC2)c(=O)[nH]1 | 2.143%
37 | COc1cccc(COCC(=O)N2CCCC(c3nncn3C)C2)c1 (stereo not drawn) | -0.5429%
38 | N#CCCN(CCC#N)C(=O)CN1CCCC1Cc1cccc(F)c1 (stereo not drawn) | -4.236%
39 | CS(=O)(=O)N1CCCC1c1ccnc2nccn12 (stereo not drawn) | 122.4%
40 | C[C@@H](NCc1cccc(Cl)c1)c1onc(-c2ccc(F)cc2)c1C(=O)O.Cl | -9.594%
41 | CC(=O)N1CCC(C(=O)NCCN2CCC(C)CC2)CC1 | -2.341%
42 | Cc1ccc(Nc2nccc(C3CCN(C(=O)CO)C3)n2)nc1 (stereo not drawn) | 147.3%
43 | CN(C)C(=O)c1cc(-c2cnc(N)nc2)nc2cc(F)ccc12 | 2.349%
44 | Cc1c(C(=O)N[C@H]2CN(CCS(C)(=O)=O)C[C@@H]2C2CC2)cnn1C | 4.067%
45 | O=C(O)C(F)(F)F.O=C(O)C(F)(F)F.O=C(O)C(F)(F)F.O=C(O)c1cc2c(nc1-c1ccncc1)CCN(C1CCOC1)CC2 (stereo not drawn) | -8.005%
46 | CC(=O)N1C[C@@H](c2ccsc2)[C@@H]2CN(Cc3ccccc3Cl)CC[C@@H]21 | 132.7%
47 | CC(C(=O)Nc1ccc(N2CCCC2)nc1)n1cccn1 (stereo not drawn) | 93.36%
48 | CCc1cnc(N2CCc3ncnc(N4CCN(C)CC4)c3CC2)nc1.O=C(O)C(F)(F)F | -0.8279%
49 | CC(C)CC(=O)N1CC[C@@H]2[C@H](CC1)N(S(C)(=O)=O)CCS2(=O)=O | 1.552%
50 | OCCN1CCN(Cc2coc(-c3ccccc3)n2)CC1 | 106.5%

Row | SMILES | Percent Effect
51 | CC(NCCNS(=O)(=O)c1cccc(Cl)c1)C1CCOCC1 (stereo not drawn) | -16.43%
52 | CC(CS(C)(=O)=O)N(C(=O)CCc1ccc(Cl)s1)C1CC1 (stereo not drawn) | -4.139%
53 | Cc1nc(CN2CCCC(Cn3cc(CCO)nn3)C2)c[nH]1 (stereo not drawn) | 12.54%
54 | Cc1cncc(C(=O)N2CCCCC2c2nc(C)cs2)c1 (stereo not drawn) | 6.279%
55 | CN(CC1CCCN(S(C)(=O)=O)C1)c1cnn(C)c1 (stereo not drawn) | 7.496%
56 | CCc1csc(CNC2CCN(Cc3ccccc3)C2)n1 (stereo not drawn) | -41.87%
57 | CNc1cccc(C2CCCN(C(=O)c3cscn3)C2)n1 (stereo not drawn) | 98.56%
58 | COc1ccc(-c2nc3c([nH]2)CCNC3C(=O)O)c2ccc(C)nc12 (stereo not drawn) | 11.46%
59 | CNc1nccnc1C1CN(Cc2ccc(OCC(=O)O)cc2)CCO1 (stereo not drawn) | 142.7%
60 | Cc1ccc(-c2c[nH]c([C@@H]3COCCN3Cc3cccnc3)n2)cc1 | -11%
61 | CN1CC(=O)N(c2cnn(C)c2)CC12CCN(C(=O)c1ccsc1)C2.O=C(O)C(F)(F)F (stereo not drawn) | -13.31%
62 | C=C(C)COc1cccc(C(=O)N2CCC(O)(c3ccccc3)CC2)c1 | -7.065%
63 | CC(C)COCC1CN(C(=O)c2cscn2)Cc2ncn(C)c21.O=C(O)C(F)(F)F (stereo not drawn) | 123.8%
64 | CNC(=O)C(CCSC)NC(=O)c1ccc2ccccc2n1 (stereo not drawn) | 4.672%
65 | Cc1ccc(NS(=O)(=O)c2cnn(-c3ccccc3)c2)c(C(=O)O)c1 | 131.3%
66 | COCCN1C(=O)CO[C@H]2CN(Cc3c[nH]nc3-c3ccccc3)C[C@@H]21 | -12.21%
67 | Cc1ccc(NC(=O)N2CCCC(O)(CO)CC2)cc1Cl (stereo not drawn) | -14.19%
68 | O=C(c1ccncc1)N1CCc2onc(CN3CCCC3)c2C1 | -9.45%
69 | O=C(NCCc1ccc(Cl)s1)NCc1nnc2n1CCC2 | 3.587%
70 | CC(C)CC(=O)N1CCC2(CC1)[C@@H]1CN(C(=O)N(C)C)C[C@@H]1C(=O)N2C | -15.87%
71 | CN1CCN(C(=O)[C@@H]2CC[C@@H]3[C@@H](CCN3c3ncccn3)O2)CC1.O=C(O)C(F)(F)F.O=C(O)C(F)(F)F | -4.531%
72 | CC(O)CN1CCN(C(=O)c2ccc(Cn3cccc3)cc2)CC1 (stereo not drawn) | 3.366%
73 | O=C(Nc1cc(F)ccc1OCC1CCCO1)NC1CC1 (stereo not drawn) | 110.8%
74 | Cc1cccc2c1nc(COCC(=O)O)n2-c1cnc(N)cn1 | 0.6066%
75 | CN1CCC(NCC(O)c2cccc(OCc3ccccc3)c2)CC1 (stereo not drawn) | 116.6%

Row | SMILES | Percent Effect
76 | CSc1ccsc1C(=O)NC(C)c1ccc2c(c1)CCC(=O)N2 (stereo not drawn) | -17.83%
77 | COc1cc(CN(Cc2ccccn2)CC(C)C)cc2c1OCO2 | -37.75%
78 | CC1CCN(CCNC(=O)Nc2ccc(F)cc2Cl)CC1 | 1.976%
79 | CCCc1cncnc1N1CCC(NCCc2ccc(O)cc2)CC1 | 1.389%
80 | CCOc1ccc(CCC(=O)N2CC[C@H]3C(=O)NCCO[C@H]3C2)cc1 | 8.218%
81 | CNC(=O)CN1CCOC(c2cccc(N)n2)C1 (stereo not drawn) | 126.4%
82 | CCNC(=O)N1CCCC(C(=O)c2cccc(OC(C)C)c2)C1 (stereo not drawn) | 17.22%
83 | O=C1CC2(CCN(C(=O)C3CCCCC3)C2)Nc2ccccc2N1 (stereo not drawn) | 102.3%
84 | CC(=O)N1CCC(NC2(Cc3cc(CC(C)C)on3)COC2)CC1 | 8.31%
85 | Cc1nnc(N2C[C@H](OCc3cccnc3)[C@H]3OCCC[C@H]32)s1.O=C(O)C(F)(F)F.O=C(O)C(F)(F)F | -2.334%
86 | O=C(c1ccc2c(c1)OCO2)N1CCN2C(=O)NC[C@H]2C1 | 6.694%
87 | CN(C)c1ncc2c(n1)C1(CCN(Cc3ccccc3F)C1)COC2.O=C(O)C(F)(F)F (stereo not drawn) | -3.722%
88 | N#Cc1ccc(C(=O)NS(=O)(=O)c2ccc(F)c(F)c2)cc1 | 6.651%
89 | CN1CC(=O)N(c2cnn(C)c2)CC12CCN(Cc1nccn1C)C2.O=C(O)C(F)(F)F.O=C(O)C(F)(F)F (stereo not drawn) | -9.756%
90 | Cn1ccc(C(=O)N2C[C@@H]3CN(CC4CC4)CCO[C@@H]3C2)n1.O=C(O)C(F)(F)F | -13.66%
91 | CCN(CC)C(=O)c1nc2c(s1)CCN(C(=O)CCC(=O)OC)CC2 | -10.26%
92 | CCn1cc(C(=O)N2CCCN(c3cccnn3)CC2)c2ccccc21 | -8.81%
93 | Cc1nc(-c2cc(Cl)cc3c2OC(CN)C3)c[nH]1 (stereo not drawn) | -15.93%
94 | CCC(Nc1ccc(CCN2CCOCC2)cc1)C(N)=O (stereo not drawn) | 92.12%
95 | Cc1ccc(C(=O)Nc2nnc(CC(C)C)s2)c(-n2cnnn2)c1C | 125.4%
96 | Cc1cc(C(=O)N2CCN(Cn3cc(Cl)cn3)CC2)on1 | 0.1609%
97 | Cc1cc2cc(C(=O)N3CC[C@H](O)[C@]4(CCCO4)C3)ccc2o1 | 1.113%
98 | Brc1cccc(-c2noc(CN3CCOCC3)n2)c1 | 107.1%
